Test systems include DU-145 prostate; K-562 leukemia; MALME-3M melanoma; MDA-MB-231 breast; RXF 393 renal; SF-268 CNS; SF-295 CNS; SF-539 CNS; UACC-257 melanoma; M14 melanoma; HCT-15 colon; HT29 colon; SNB-75 CNS; SNB-19 CNS; U251 CNS; SK-MEL-5 melanoma; UACC-62 melanoma; LOX IMVI melanoma; SK-MEL-28 melanoma; PC-3 prostate.
What all share (experiment): NCI-60 one-dose screen, 48 h (100 = growth as untreated, 0 = no growth, -100 = all killed)
Settings in all cases: 10 µM

The panel holds about 83,000 compounds, 20% with a hit somewhere; the sample as a whole holds those more often.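 Cells were grown in 96-well plates and exposed to the test compound at a single concentration for 48 hours; results are reported as percent growth, with values below 10 considered active.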 Unmarked numbers belong to inactive results. Activity calls are given as the source filed them.

On to `CCOC(=S)Sc1ccc([N+](=O)[O-])cc1[N+](=O)[O-]`, for which the growth with DU-145 prostate is 95.5%; in the assay on K-562 leukemia, 7.81% (active); with MALME-3M melanoma, 84.1%; in the assay with MDA-MB-231 breast, 88.4%; with RXF 393 renal, 108%; in the assay on SF-268 CNS, 104%. Moreover, the growth in the assay on SF-295 CNS is 99.2%; in the assay on SF-539 CNS, 26.2%; with UACC-257 melanoma, 79.2%; in the assay on M14 melanoma, 36.2%; with HCT-15 colon it was 82.8%; with HT29 colon, 0.214% (active). Further, the growth with SNB-75 CNS was 99.5%; in the assay with SNB-19 CNS it was 111%; in the assay with U251 CNS, 90.4%; in the assay with SK-MEL-5 melanoma, 88.4%; in the assay on UACC-62 melanoma, 99%; in the assay on LOX IMVI melanoma, 14.3%. The growth in the assay on SK-MEL-28 melanoma was 67.5%.

As to `N#Cc1cnc2ccc(NCc3cnc[nH]3)cc2c1Nc1ccc(F)c(Cl)c1`, the growth in the assay on DU-145 prostate was 39.5%; in the assay on K-562 leukemia, 66.8%; in the assay on MALME-3M melanoma, 110%; with MDA-MB-231 breast, 78%; in the assay on RXF 393 renal it was 52.8%; with SF-268 CNS it was 63.2%. Further, the growth in the assay on SF-295 CNS is 94.4%; with SF-539 CNS it was 92.1%; in the assay on UACC-257 melanoma, 84.3%; with M14 melanoma, 72.1%; in the assay on HCT-15 colon, 88.4%; in the assay on HT29 colon, 82%. Moreover, the growth is 86.4% in the assay with SNB-75 CNS; 76.8% in the assay with SNB-19 CNS; 58.8% with U251 CNS; 87.5% with SK-MEL-5 melanoma; 83% in the assay on UACC-62 melanoma; 58.2% with LOX IMVI melanoma. Moreover, the growth with SK-MEL-28 melanoma was 98%.

Turning to `NC1CCC(Nc2nc(NCc3cc(Cl)ccc3O)c3ncn(C4CCCC4)c3n2)CC1` (configuration not stated), the growth was 0.994% (active) in the assay with DU-145 prostate; -23.3% (active) with K-562 leukemia; -65.5% (active) with MALME-3M melanoma; -16.7% (active) in the assay on MDA-MB-231 breast; -58.9% (active) in the assay on RXF 393 renal; -23.1% (active) in the assay on SF-268 CNS. The growth was -5.72% (active) with SF-295 CNS; -62.4% (active) with SF-539 CNS; -58.9% (active) in the assay with UACC-257 melanoma; -71.6% (active) in the assay on M14 melanoma; -10.1% (active) with HCT-15 colon; -16.9% (active) in the assay on HT29 colon. Further, the growth in the assay on SNB-75 CNS was -85.8% (active); in the assay on SNB-19 CNS, 9.87% (active); in the assay with U251 CNS, -22.8% (active); in the assay with PC-3 prostate, -8.24% (active); in the assay on SK-MEL-5 melanoma, -93.7% (active); in the assay with UACC-62 melanoma, -58.8% (active). For the same compound, the growth in the assay with LOX IMVI melanoma is -73.7% (active); in the assay with SK-MEL-28 melanoma it was -44.7% (active).

In the case of `COc1cc(-c2cc(-c3ccc(C)cc3)nc3nc(N)[nH]c(=O)c23)ccc1Oc1ccnc2cc(Cl)ccc12`, the growth is 87.7% with DU-145 prostate; 74.4% with K-562 leukemia; 104% in the assay on MALME-3M melanoma; 66.6% in the assay on MDA-MB-231 breast; 77.8% with RXF 393 renal; 77.4% in the assay on SF-268 CNS. Also, the growth was 101% in the assay with SF-295 CNS; 103% with SF-539 CNS; 90.1% in the assay on UACC-257 melanoma; 101% with M14 melanoma; 88.7% in the assay on HCT-15 colon; 84.6% in the assay with HT29 colon. Moreover, the growth in the assay with SNB-75 CNS is 67.5%; in the assay on SNB-19 CNS, 74.3%; in the assay with U251 CNS, 81%; with SK-MEL-5 melanoma, 84%; in the assay on UACC-62 melanoma, 86.9%; in the assay with LOX IMVI melanoma, 86.3%. Moreover, the growth in the assay with SK-MEL-28 melanoma was 88.3%.

In the case of `CCOc1ccc2c(c1)CC[C@@H]1[C@@H]2CC[C@]2(C)[C@@H](O)[C@@H](O)C[C@@H]12`, the growth is 108% with DU-145 prostate; 91.8% with K-562 leukemia; 91.4% with MALME-3M melanoma; 109% with MDA-MB-231 breast; 95.9% with RXF 393 renal; 103% in the assay with SF-268 CNS. For the same compound, the growth with SF-295 CNS is 100%; with SF-539 CNS it was 103%; in the assay on UACC-257 melanoma, 95.4%; in the assay with M14 melanoma, 108%; in the assay with HCT-15 colon, 95%; in the assay with HT29 colon, 109%. The growth with SNB-75 CNS is 107%; with SNB-19 CNS, 99%; in the assay on U251 CNS it was 95%; in the assay with PC-3 prostate, 91.2%; with SK-MEL-5 melanoma it was 96.8%; in the assay with UACC-62 melanoma, 94.4%. The figures for the growth in the assay with LOX IMVI melanoma and with SK-MEL-28 melanoma were 102% and 100%, respectively.

In the case of `Cc1ccccc1C1=N[C@@H](Cc2ccccc2)C(=O)c2c(nc3ccccn23)N1`, the growth in the assay with DU-145 prostate was 113%; with K-562 leukemia, 113%; in the assay on MALME-3M melanoma, 109%; in the assay with MDA-MB-231 breast it was 104%; in the assay with RXF 393 renal, 105%; in the assay on SF-268 CNS, 104%. Moreover, the growth was 96.5% with SF-295 CNS; 99.4% in the assay on SF-539 CNS; 87.3% in the assay with UACC-257 melanoma; 102% with M14 melanoma; 100% in the assay with HCT-15 colon; 115% in the assay with HT29 colon. The growth in the assay with SNB-75 CNS is 70.8%; with SNB-19 CNS it was 109%; in the assay on U251 CNS, 100%; in the assay on PC-3 prostate, 89.4%; with SK-MEL-5 melanoma, 103%; in the assay with UACC-62 melanoma it was 103%. Moreover, the values for the growth in the assay with LOX IMVI melanoma and with SK-MEL-28 melanoma were 91.7% and 113%, respectively.

Regarding `COc1cccc(C(=O)N(c2ccc(F)c(F)c2)C(C(=O)NC(C)(C)C)c2cc3c(C)cc(C)cc3nc2Cl)c1` (configuration not stated), the growth was 75.5% in the assay on DU-145 prostate; 55.8% with K-562 leukemia; 95% with MALME-3M melanoma; 47.4% in the assay on MDA-MB-231 breast; 72.3% in the assay with RXF 393 renal; 64.7% in the assay with SF-268 CNS. The growth in the assay on SF-295 CNS was 54%; with SF-539 CNS it was 79.4%; in the assay on UACC-257 melanoma it was 79.6%; in the assay on M14 melanoma, 64.9%; in the assay on HCT-15 colon, 56.5%; with HT29 colon, 71.1%. The growth was 62.9% in the assay on SNB-75 CNS; 74.1% in the assay with SNB-19 CNS; 69% with U251 CNS; 30.9% in the assay with PC-3 prostate; 58.2% with SK-MEL-5 melanoma; 66.6% in the assay with UACC-62 melanoma. The growth in the assay with LOX IMVI melanoma was 68.7%; with SK-MEL-28 melanoma it was 85.6%.

Turning to `Cc1cccc2c(Nc3ccc(NS(C)(=O)=O)cc3)c3ccc([N+](=O)[O-])cc3nc12`, the growth in the assay with DU-145 prostate is -15.3% (active); with K-562 leukemia, 1.15% (active); in the assay with MALME-3M melanoma it was -22% (active); in the assay with MDA-MB-231 breast, 61.4%; with RXF 393 renal it was -31.9% (active); in the assay on SF-268 CNS, 12.5%. Moreover, the growth was -15.2% (active) with SF-295 CNS; 16.8% in the assay on SF-539 CNS; -16.3% (active) in the assay with UACC-257 melanoma; 16.7% in the assay on M14 melanoma; 6.83% (active) in the assay on HCT-15 colon; -10.3% (active) with HT29 colon. Moreover, the growth is 19.7% in the assay on SNB-75 CNS; 25.7% with SNB-19 CNS; 3.4% (active) in the assay with U251 CNS; 18% in the assay on PC-3 prostate; -19.4% (active) with SK-MEL-5 melanoma; 1.92% (active) in the assay on UACC-62 melanoma. Moreover, the results for the growth in the assay with LOX IMVI melanoma and in the assay on SK-MEL-28 melanoma were -43.5% (active) and -5.65% (active), respectively.
